Shiga toxin inh: Shiga toxin inhibition; Vero cells, Shiga toxin protein synthesis inhibition reporter; inhibition, % at 38.7 µM; hit rate 9.2% among 290,000; AID 2315; in the data active = inhibition mostly above about 28%, no sharp cut-off; inactive = mostly below about 43%; note: 0% is about no effect
Pf growth 96h: P. falciparum growth inhibition at 96 hour, primary screen for plastid delayed-death inhibitors; P. falciparum luciferase reporter growth, 96 h; Potency, µM (titrated, usually from 28.7 µM), without a hit: at the top dose activity change, negative = inhibition, usual class: inhibitors; hit rate 6.9% among 320,000; note: potency is the fitted concentration of half-maximal effect; % is set by controls: 0 for no effect and ±100 for the full control effect
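Delayed-death screen, second-generation endpoint: infected erythrocytes, 2% hematocrit, 0.05% parasitemia final; 96 hours at 37 C, 5% CO2; luciferase detection reagent; luminescence decrease equals reduced growth.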
Pf growth 48h: inhibits P. falciparum growth in the first generation, 48 h; P. falciparum luciferase growth in erythrocytes, 48 h; Potency, µM (highest dose often 28.7 µM), without a hit: at the highest dose activity change, negative = inhibition, most hits filed as inhibitors; hit rate 5.9% among 310,000; note: potency is the fitted concentration of half-maximal effect; % is set by controls: 0 for no effect and ±100 for the full control effect
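Luminescence readout; reporter = integrated firefly luciferase in P. falciparum. RBC culture at 2% hematocrit, 0.1% parasitemia final, 37 C/5% CO2; decreased signal taken as growth inhibition.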
AMA1-RON2 inh: disrupts binding of P. falciparum AMA1 to RON2; hit rate 0.2% among 360,000; AlphaScreen AMA1-biotinylated RON2 peptide binding; AID 720542; Potency, µM (titrated, usually from 58.2 µM), without a hit: at the highest dose activity change, negative = inhibition, most hits filed as inhibitors;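 note: potency is the fitted concentration of half-maximal effect; 0% = vehicle wells and -100% = peptide control; nearly all actives have a fitted effect of over 45% in size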
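AMA1 (3D7) with his tag at 25 nM final met compounds first, then biotinylated RON2 peptide at 25 nM; detection used donor plus acceptor beads, 10 µg/mL apiece, read by AlphaScreen after 30 min at room temperature.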
SARS PLpro yeast: blocks SARS-CoV papain-like protease in a yeast assay. S. cerevisiae expressing SARS-CoV PLpro, growth rescue. Potency, µM (series often up to 32.9 µM), for the others: at the top dose activity, positive = growth rescue, hits mostly activators. hit rate 0.19% among 330,000; calls by dose curve; note: potency is the fitted concentration of half-maximal effect; 0% is about no effect; nearly all actives have a fitted effect of over 55% in size
Cycloheximide cs: counter-screen hit for Shiga toxin inhibitors, cycloheximide. cell reporter, cycloheximide protein synthesis inhibition counterscreen. max response, %. hit rate 12% among 300,000; in the data active = max response mostly above about 13%, no sharp cut-off; inactive = mostly below about 14%; note: read at 38.3 µM for the half of the compounds with a filed dose; 0% is about no effect
Active calls of the source: *; u = inconclusive; x = no result given; + = active, no number; [ ] = remark or other dose. Sampled rows, rich in hits. Any-hit rate of the full collection: about 19%. Unless noted, calls come from the whole dose curve; as a rule, active = well fitted curve in the direction sought with a large enough effect; inconclusive = small, poorly fitted or top-dose-only effect, or another doubt; inactive = no such curve, though single readings can be large; an effect the other way counts as inactive or inconclusive.

SMILES | Shiga toxin inh | Pf growth 96h | Pf growth 48h | AMA1-RON2 inh | SARS PLpro yeast | Cycloheximide cs
CNC(=O)CN(c1ccc(F)cc1)S(=O)(=O)c1cc(C)ccc1OC | -7.1 | u | x | 6.2% | 3.1% | -2.0
CCN(CCO)c1ccc(N=Cc2c(O)n(C)c(=S)[nH]c2=O)cc1 | 79.9* | -1.2% | 55.8% | -14.5% | 0.2% | 44.2*
O=C(CN(Cc1ccccc1Cl)C(=O)c1ccc(CN2CCOCC2)o1)NCC1CCCO1 (stereo not drawn) | -15.5 | u | -2.8% | 15.1% | -0.2% | -4.4
COc1ccc(N2CCN(C(=O)C3Cc4ccccc4CN3C(=O)c3ccco3)CC2)cc1 (stereo not drawn) | x | u | 8.28µM* | -7.5% | 0.1% | x
CCOC(=O)c1c(NC(=O)C(C)NCc2ccco2)sc2c1CCC(C)C2 (stereo not drawn) | 2.0 | u | x | -16.1% | -35.9% | 0.4
Cc1cc(C)n(C(C)CC(=O)Nc2ccc(-c3ccno3)cc2)n1 (stereo not drawn) | 1.7 | 0.522µM* | u | 5.7% | -4.6% | 21.2
Cc1ccc(C(C(=O)Nc2ccc3c(c2)OCO3)N(C)C(=O)/C=C\c2ccc3c(c2)OCO3)cc1 (stereo not drawn) | 14.4 | 13.4% | 13.1µM* | -13.5% | 2.1% | -1.5
COc1ccc(-c2cc(C(=O)NC3CCCC3)no2)cc1OC | 26.1* | u | 55.1% | -2.7% | 2.6% | 24.5*
Clc1ccc(-c2nc3c4ccccc4ccn3c2Cc2ccccc2)cc1 | x | x | x | 13.5% | x | x
Cc1n[nH]c(C)c1S(=O)(=O)N1CCN(C(=O)c2ccco2)CC1 | -5.0 | -3.5% | 27.3% | 4.5% | 4.7% | 1.4
C[C@@H]1CCCCO[C@@H](CN(C)C(=O)c2ccncc2)[C@@H](C)CN([C@H](C)CO)C(=O)c2cc(N(C)C)ccc2O1 | x | x | x | 3.9% | x | x
COc1ccccc1C(=O)NNC(=O)c1ccc(C)cc1 | 31.8 | -76.7% | 62.3% | 11.9% | -2.7% | 20.4*
CCN(CC)CCCNC(=O)c1cc(-c2ccc(Cl)c(Cl)c2)on1 | -6.6 | -20.5% | 10.4µM* | -9.5% | -4.7% | -2.6
COc1ccccc1OCCN1C(=O)S/C(=C\c2ccco2)C1=O | 31.9 | -2.7% | 27.6% | u | -6.2% | 7.3
COc1ccc(-c2cc(C(=O)N3CCCc4ccccc43)no2)cc1OC | -15.8 | 32.8% | u | 23.4% | -15.4% | 18.4
Cc1ccc(-c2nnc(NC(=O)c3c(F)cccc3Cl)s2)cc1 | 10.5 | 138.8% | 37.5% | 23.5% | 1.1% | -2.8
Cc1cccn2c(=O)c3cc(C(=O)NCc4ccccc4)c(=N)n(CCCN4CCOCC4)c3nc12 | x | x | x | 9.1% | x | x
O=C1CCCCC1Sc1nnc(Nc2ccccc2)s1 (stereo not drawn) | 98.8* | 70.6% | 247.7% | -15.3% | -3.8% | 38.3*
Cc1cc2c(s1)c1cnn(Cc3c(F)cccc3F)c(=O)c1n2C | 2.7 | x | x | x | x | -0.5
O=C(NCCc1ccccc1)c1ccc(NC(=O)C2CC2)cc1 | x | x | x | -0.9% | x | x
COCCNC(=O)C(NC(=O)C1CCC(C)CC1)C(C)C (stereo not drawn) | 18.9 | 37.0% | 6.5% | -2.6% | -4.2% | 7.1
C/C(=C\C(=O)c1ccc(Br)cc1)Nc1ccc(Cl)cc1 | 36.2* | 57.7% | 64.4% | -11.0% | 1.2% | 19.6
C=CCN(c1ccccc1C(=O)O)S(=O)(=O)/C=C/c1ccccc1 | -11.5 | u | 0.0% | 2.0% | -1.6% | -3.0
CC(=O)NN1C(=O)/C(=C/c2ccc(C(C)C)cc2)SC1=S | 19.3 | 45.5% | 11.2% | 20.1% | -18.2% | 16.5*
COc1cc(C)ccc1OCCOCCOc1cc(C)c(C)cc1Br | 11.2 | 37.8% | -13.5% | 55.2% | 4.8% | -2.3
SMILES | Shiga toxin inh | Pf growth 96h | Pf growth 48h | AMA1-RON2 inh | SARS PLpro yeast | Cycloheximide cs
CC1(C(=O)NCc2ccccc2)CCC(=O)N1CCCn1ccnc1 (stereo not drawn) | x | x | x | -4.5% | x | x
COC(=O)[C@@]1(Cc2ccc(OC)cc2)[C@H]2c3cc(C(=O)N4CCCC4)n(CCc4c[nH]c5ccc(O)cc45)c3C[C@H]2CN1C(=O)c1ccccc1 | -8.4 | 2.08µM* | 1.04µM* | x | 8.2% | -3.5
COc1ccc(NC(=O)/C=C/c2ccc3c(c2)OCO3)cc1 | 78.0* | 88.5% | 81.8% | -4.9% | -1.3% | 47.6*
CC(C)(C)S(=O)(=O)N1Cc2cc(=O)n(Cc3ccccc3)c(CCO)c2[C@H]1CCO | x | x | x | 6.4% | x | x
Cc1cccc(NC(=O)N2CCCC(CNC(=O)c3ccccc3Cl)C2)c1C (stereo not drawn) | 23.0 | u | 2.9% | 10.4% | 2.5% | 7.4
O=C(C1CC1)N1CCc2cc(Br)cc(S(=O)(=O)NCc3ccco3)c21 | 53.2* | 39.6% | -22.4% | 4.4% | 6.1% | 28.0*
CCOC(=O)c1cc2c(C)n(-c3ccc(OCC)cc3)c(C)c2ccc1=O | 43.2 | 4.15µM* | u | -4.9% | -13.3% | 16.0*
COc1ccc2c(CN3CCN(Cc4ccccc4)CC3)cc(=O)oc2c1 | x | x | x | -6.1% | x | x
CCc1nnc(SCC(=O)N2CCc3ccccc32)n1CC | -1.4 | u | 0.8% | -3.4% | -1.2% | -3.1
CCc1ccc(/C=C2\SC(N3CCCC3)=NC2=O)cc1 | 32.4 | -2.2% | u | -14.4% | -2.4% | 13.8
CCOc1ccccc1NC(=O)/C=C/c1ccccc1[N+](=O)[O-] | 6.2 | u | 54.0% | -2.9%[2.32 µM] | 14.0% | 45.4*
O=C(O)Cn1c(SCCOc2ccccc2)nc2ccccc21 | 4.4 | 8.28µM* | 12.9% | -2.2% | x | 7.9
O=C(N/N=C/c1c(O)n(Cc2ccccc2)c(=O)[nH]c1=O)c1ccncc1 | 1.8 | 11.5% | u | 18.7% | 1.3% | -0.8
Clc1ccccc1-c1nnc2sc(-c3cccs3)nn12 | 2.5 | x | u | 29.7% | 22.4µM* | 1.1
O=C(CCn1c(=S)oc2ccccc21)Nc1cc([N+](=O)[O-])ccc1F | -3.9 | -4.5% | 8.28µM* | -1.5% | -0.2% | -1.9
CO/N=C(/CN1CCCCC1)c1ccc(Cl)cc1 | -1.3 | 40.7% | 3.5% | -14.4% | 0.6% | -2.6
COC(=O)C(O)(c1ccc(N=Cc2ccccc2O)c(C)c1)C(F)(F)F (stereo not drawn) | -7.1 | -4.0% | 3.2% | -11.7% | -0.8% | -2.3
Cc1nn(C)c(C)c1S(=O)(=O)N(CC(=O)N1CCc2ccccc21)c1ccc(C(C)C)cc1 | -23.1 | u | x | -2.4% | -1.3% | -6.7
Cc1cc(C(=O)Nc2sc(C)c(C)c2C#N)no1 | 58.6* | x | 78.2% | -2.7% | -14.9% | 41.5*
COc1ccc(N(CC(=O)N2CCN(c3cccc(Cl)c3)CC2)S(=O)(=O)c2c(C)noc2C)cc1 | -7.5 | u | 10.4µM* | -0.7% | 0.0% | -1.3
COc1cccc(C2=Nn3c(nnc3-c3ccc(OC)cc3OC)SC2)c1 | 3.1 | x | x | x | x | -3.7
Cc1cc(C)n(CCCNC(=O)c2ccc(C)c(S(=O)(=O)N3CCOCC3)c2)n1 | x | u | u | 6.8% | 3.4% | x
